{"source": "PubChem BioAssay (NCI)", "note": "This is part of a sample that, as a whole, favours compounds with a hit. Of some 83,000 tested, about 20% had one in any assay.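 Results are percent growth after 48 hours of single-concentration exposure. 100 means growth as in untreated cells, lower positive values show inhibition; negative values down to -100 show cell death.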 Values without a mark were called inactive. Activity calls are given as the source filed them. Rule for the calls: active = growth percent below 10; inactive = the rest."}
{"system": "HS 578T breast", "assay": "NCI-60 one-dose screen, 48 h (100 = growth as untreated, 0 = no growth, -100 = all killed)", "conditions": "10 µM unless noted"}
{"smiles": "COc1ccc(-c2c(N)n[nH]c2-c2cc3c(c(OC)c2OC)OCO3)cc1", "growth": "83.3%"}
{"smiles": "Clc1ccc(-c2nc3ccccc3s2)cc1Cl", "growth": "104%"}
{"smiles": "Fc1ccc(CNCCNc2ncnc3c2cnn3-c2ccccc2)cc1", "growth": "92.1%"}
{"smiles": "COc1ccc(-n2c(=O)sc3c(Cl)nc(C)nc32)c(OC)c1", "growth": "93.9%"}
{"smiles": "O=C(O)c1nc(-c2ccccc2)oc1N1CCOCC1", "growth": "86.3%"}
{"smiles": "Cn1c(=O)c2[nH]c(C3CC=CCC3)nc2n(C)c1=O", "note": "(stereo unspecified)", "growth": "97.7%"}
{"smiles": "COc1ccc(C2C=C(c3ccc(N)cc3)N=C3SC=CN32)cc1OC", "note": "(stereo unspecified)", "growth": "127%"}
{"smiles": "O=S(=O)(NCCNc1nccc(-c2c(-c3ccc(O)cc3)nc3sccn23)n1)c1cccc2ccccc12", "growth": "110%"}
{"smiles": "O=S(=O)(NCCNc1nccc(-c2c(-c3ccc(F)cc3)nc3sccn23)n1)c1ccc(F)cc1", "growth": "93.8%"}
{"smiles": "COc1ccc(/C=C2\\CN(Cc3cn(CCNc4ccnc5cc(Cl)ccc45)nn3)C/C(=C\\c3ccc(OC)c(OC)c3)C2=O)cc1OC", "growth": "23.4%"}
{"smiles": "Cc1ccc(S(=O)(=O)c2nc(-c3ccccc3)oc2S(C)(=O)=O)cc1", "growth": "91.2%"}
{"smiles": "O=C(O)/C=C/C(=O)c1ccc(Cl)cc1", "growth": "119%"}
{"smiles": "Cc1ccc(S(=O)(=O)NCCNc2nccc(-c3c(-c4ccc(O)cc4)nc4sccn34)n2)cc1", "growth": "106%"}
{"smiles": "C=C1CCC[C@]2(C)CCC[C@H](C)[C@@H](OC(C)=O)[C@@H]3OC(=O)C(=C)[C@@H]3C[C@H]1O2", "growth": "78%"}
{"smiles": "Cc1cc(N)n(S(=O)(=O)c2oc(-c3ccccc3)nc2C#N)n1", "growth": "116%"}
{"smiles": "COc1ccc(-c2cc3c(OC)c(OC)c(OC)cc3oc2=O)cc1", "growth": "33.3%"}
{"smiles": "COc1ccc(OC)c(C2OC(c3ccc4ccccc4c3O)=NN2C(C)=O)c1", "note": "(stereo unspecified)", "growth": "71.7%"}
{"smiles": "COc1cc(-c2nn(-c3cccc(NC(=O)c4ccccc4)c3)cc2-c2ccncc2)ccc1Cl", "growth": "-1.34% (active)"}
{"smiles": "O=C(Nc1cccc(-n2cc(-c3ccncc3)c(-c3ccc(Cl)c(O)c3)n2)c1)Nc1ccc(Cl)c(Cl)c1", "growth": "36.1%"}
{"smiles": "O=S(=O)(NCCNc1nccc(-c2c(-c3cccc(O)c3)nc3sccn23)n1)c1ccc(F)cc1", "growth": "83%"}
{"smiles": "O=C(Nc1ccc2c(c1)OCCO2)C(=O)c1c[nH]c2ccccc12", "growth": "13.1%"}
{"smiles": "CCCCCCCC/C=C/CCCCCCCC1=NC(C)(C)CN1C(C)(C)CO", "growth": "65.9%"}
{"smiles": "COc1ccc(-n2c(=S)sc3c(Cl)nc(C)nc32)c(OC)c1", "growth": "72.6%"}
{"smiles": "CCOC(=O)c1cn2c3c(cc(C)cc3c1=O)C(=O)/C(=C/c1ccccc1)C2", "growth": "103%"}
{"smiles": "COc1cc(-c2nn(-c3cccc(NC(=O)c4ccc(Cl)c(C(F)(F)F)c4)c3)cc2-c2ccncc2)ccc1Cl", "growth": "34.7%"}
{"smiles": "COc1cc(-c2nc(-c3nc4ccc(Cl)cc4[nH]3)cc3c2[nH]c2ccccc23)cc(OC)c1OC", "growth": "77.3%"}
{"smiles": "O=c1c2sc3ncccc3c2nnn1-c1ccccc1", "growth": "108%"}
{"smiles": "CCCCCCCC[C@@H](O)CC(=O)N[C@@H](CC(N)=O)C(=O)N[C@@H](CCC(N)=O)C(=O)N[C@@H](CC(=O)c1cc(C)cc(O)c1C(=O)c1c(O)cccc1O)CC(C)C", "growth": "26.9%"}
{"smiles": "COc1cc(/C(C#N)=C/c2ccc3c(c2OC)OCO3)cc2c1OCO2", "growth": "0.131% (active)"}
{"smiles": "COc1ccc(Nc2[nH]n3c(=O)cc(C)nc3c2C(N)=O)c(OC)c1", "growth": "99.2%"}
{"smiles": "Fc1ccc(Nc2nc(NCCNc3ccnc4cc(Cl)ccc34)nc(N3CCOCC3)n2)cc1", "growth": "70.2%"}
{"smiles": "CN(C)c1oc(C2OC2c2ccccc2)nc1C#N", "note": "(stereo unspecified)", "growth": "90.1%"}
{"system": "NCI/ADR-RES ovarian", "assay": "NCI-60 one-dose screen, 48 h (100 = growth as untreated, 0 = no growth, -100 = all killed)", "conditions": "10 µM unless noted"}
{"smiles": "COc1ccc(-c2c(N)n[nH]c2-c2cc3c(c(OC)c2OC)OCO3)cc1", "growth": "96.8%"}
{"smiles": "COc1cc(-c2nn(-c3cccc(NC(=O)c4cccc(C(F)(F)F)c4)c3)cc2-c2ccncc2)ccc1Cl", "growth": "2.75% (active)"}
{"smiles": "Clc1ccc(-c2nc3ccccc3s2)cc1Cl", "growth": "98.1%"}
{"smiles": "Fc1ccc(CNCCNc2ncnc3c2cnn3-c2ccccc2)cc1", "growth": "95.8%"}
{"smiles": "COc1ccc(-n2c(=O)sc3c(Cl)nc(C)nc32)c(OC)c1", "growth": "101%"}
{"smiles": "O=C(O)c1nc(-c2ccccc2)oc1N1CCOCC1", "growth": "96.6%"}
{"smiles": "Cn1c(=O)c2[nH]c(C3CC=CCC3)nc2n(C)c1=O", "note": "(stereo unspecified)", "growth": "112%"}
{"smiles": "COc1ccc(C2C=C(c3ccc(N)cc3)N=C3SC=CN32)cc1OC", "note": "(stereo unspecified)", "growth": "106%"}
{"smiles": "O=S(=O)(NCCNc1nccc(-c2c(-c3ccc(O)cc3)nc3sccn23)n1)c1cccc2ccccc12", "growth": "102%"}
{"smiles": "O=S(=O)(NCCNc1nccc(-c2c(-c3ccc(F)cc3)nc3sccn23)n1)c1ccc(F)cc1", "growth": "81.2%"}
{"smiles": "COc1ccc(/C=C2\\CN(Cc3cn(CCNc4ccnc5cc(Cl)ccc45)nn3)C/C(=C\\c3ccc(OC)c(OC)c3)C2=O)cc1OC", "growth": "103%"}
{"smiles": "Cc1ccc(S(=O)(=O)c2nc(-c3ccccc3)oc2S(C)(=O)=O)cc1", "growth": "85.1%"}
{"smiles": "COc1ccc(C2=Nn3c(nnc3-n3nc(C)cc3C)SC2)cc1", "growth": "10.7%"}
{"smiles": "O=C(O)/C=C/C(=O)c1ccc(Cl)cc1", "growth": "109%"}
{"smiles": "Cc1ccc(S(=O)(=O)NCCNc2nccc(-c3c(-c4ccc(O)cc4)nc4sccn34)n2)cc1", "growth": "97.8%"}
{"smiles": "C=C1CCC[C@]2(C)CCC[C@H](C)[C@@H](OC(C)=O)[C@@H]3OC(=O)C(=C)[C@@H]3C[C@H]1O2", "growth": "73.6%"}
{"smiles": "Cc1cc(N)n(S(=O)(=O)c2oc(-c3ccccc3)nc2C#N)n1", "growth": "100%"}
{"smiles": "COc1ccc(-c2cc3c(OC)c(OC)c(OC)cc3oc2=O)cc1", "growth": "4.06% (active)"}
{"smiles": "COc1ccc(OC)c(C2OC(c3ccc4ccccc4c3O)=NN2C(C)=O)c1", "note": "(stereo unspecified)", "growth": "59.2%"}
{"smiles": "Cc1ccc(NS(=O)(=O)c2cc(C)ccc2C)cc1", "growth": "2.96% (active)"}
{"smiles": "COc1cc(-c2nn(-c3cccc(NC(=O)c4ccccc4)c3)cc2-c2ccncc2)ccc1Cl", "growth": "0.342% (active)"}
{"smiles": "O=C(Nc1cccc(-n2cc(-c3ccncc3)c(-c3ccc(Cl)c(O)c3)n2)c1)Nc1ccc(Cl)c(Cl)c1", "growth": "20.9%"}
{"smiles": "O=S(=O)(NCCNc1nccc(-c2c(-c3cccc(O)c3)nc3sccn23)n1)c1ccc(F)cc1", "growth": "97.9%"}
{"smiles": "O=C(Nc1ccc2c(c1)OCCO2)C(=O)c1c[nH]c2ccccc12", "growth": "-30.3% (active)"}
{"smiles": "CCCCCCCC/C=C/CCCCCCCC1=NC(C)(C)CN1C(C)(C)CO", "growth": "56%"}
{"smiles": "COc1ccc(-n2c(=S)sc3c(Cl)nc(C)nc32)c(OC)c1", "growth": "78.5%"}
{"smiles": "CCOC(=O)c1cn2c3c(cc(C)cc3c1=O)C(=O)/C(=C/c1ccccc1)C2", "growth": "93.9%"}
{"smiles": "CN(C)CC(C(=O)c1ccccc1)c1ccccc1", "note": "(stereo unspecified)", "growth": "17.1%"}
{"smiles": "NC(=O)CCCN1C/C(=C\\c2ccccc2)C(=O)c2ccccc21", "growth": "109%"}
{"smiles": "COc1ccc(Nc2nn3c(C)cc(C)nc3c2C(=O)Nc2ccc(C)cc2)c(OC)c1", "growth": "105%"}
{"smiles": "COc1cc(-c2nn(-c3cccc(NC(=O)c4ccc(Cl)c(C(F)(F)F)c4)c3)cc2-c2ccncc2)ccc1Cl", "growth": "13.4%"}
{"smiles": "COc1cc(-c2nc(-c3nc4ccc(Cl)cc4[nH]3)cc3c2[nH]c2ccccc23)cc(OC)c1OC", "growth": "55.6%"}
{"smiles": "Cc1c(C(N)=O)sc2c1c(=O)n(Cc1ccccc1)c1nnc(Nc3ccccc3)n21", "growth": "103%"}
{"smiles": "O=c1c2sc3ncccc3c2nnn1-c1ccccc1", "growth": "107%"}
{"smiles": "CCCCCCCC[C@@H](O)CC(=O)N[C@@H](CC(N)=O)C(=O)N[C@@H](CCC(N)=O)C(=O)N[C@@H](CC(=O)c1cc(C)cc(O)c1C(=O)c1c(O)cccc1O)CC(C)C", "growth": "93.7%"}
{"smiles": "COc1cc(/C(C#N)=C/c2ccc3c(c2OC)OCO3)cc2c1OCO2", "growth": "-7.38% (active)"}
{"smiles": "COc1ccc(Nc2[nH]n3c(=O)cc(C)nc3c2C(N)=O)c(OC)c1", "growth": "103%"}
{"smiles": "Fc1ccc(Nc2nc(NCCNc3ccnc4cc(Cl)ccc34)nc(N3CCOCC3)n2)cc1", "growth": "77.8%"}
{"smiles": "CN(C)c1oc(C2OC2c2ccccc2)nc1C#N", "note": "(stereo unspecified)", "growth": "100%"}
